Experiment [1] relates to Wnt5a (protein binding on small-molecule microarray). As to the kind of experiment: small molecules binding Wnt5a protein – biophysical, small-molecule microarray, 635/667 nm fluorescence, primary screen (AID 1142).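 Also: fluorescence read at 667 nm with signal to noise per printed feature.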 The settings on record: 635 nm fluorescence, higher = more signal.
Experiment [2] is described as follows: ATP-based viability of Huh7 replicon cells – cell-based, CellTiter-Glo luminescence, basal, 48 h, cytotoxicity control for HCV replication inhibitor project, primary screen (AID 1143).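 Also: Huh7 hepatoma cells carrying a hepatitis C replication reporter with no stimulus; test concentration not given here.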 The settings on record: higher = more signal, called active from +8 up or from −8 down. (In antiviral work, replicon cells carry a viral genome segment that copies itself.)
Experiment [3] can be described thus: Pseudomonas biofilm growth suppression – PAO1 strain, BacTiter-Glo luminescence, LB-PBS, primary screen (AID 1144). Particulars: P. aeruginosa PAO1 biofilm, 12 h, higher = more signal.
The nature of experiment [4]: basal CRE-LacZ reporter activity in PC12 – cell-based, unstimulated, primary screen (AID 1145). Particulars: no forskolin, luminescence, 4.5 h, higher = more signal, called active from +8 up or from −8 down.
Experiment [5] can be described thus: forskolin-driven CRE-LacZ activity in PC12 – cell-based, CRE-LacZ reporter, forskolin-stimulated, primary screen (AID 1146).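 Also: PC12 cells with 6xCRE LacZ reporter stimulated by forskolin 10 µM; beta-galactosidase reporter signal reflecting CREB driven transcription.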 Particulars: luminescence, 4.5 h, higher = more signal, called active from +8 up or from −8 down.
Experiment [6] concerns the target Streptavidin (Streptomyces avidinii) (UniProt P22629). As to the kind of experiment: compounds binding control protein streptavidin – biophysical, small-molecule microarray, 635/667 nm fluorescence, artefact control for SMM compound annotation, primary screen (AID 1147).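 Also: signal reflects streptavidin binding to arrayed compounds as a control protein.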 The settings on record: higher = more signal.
Experiment [7] in a line: probe aInhba binding on compound microarray – biochemical, small-molecule microarray, 635/667 nm fluorescence, primary screen (AID 1148).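 Also: score merges 667nm spot fluorescence with signal-to-noise for antibody binding to printed compounds.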 The settings on record: higher = more signal.
In experiment [8] the target is Torsin-1A (Homo sapiens) (UniProt O14656). The experiment is described as follows: TOR1A wild-type binding on microarray – cell lysate, small-molecule microarray, lysate, 635/667 nm, primary screen (AID 1149). The settings on record: COS7 hTOR1A-WT lysate, 635 nm fluorescence, higher = more signal.
Experiment [9] has the same target. The experiment is described as follows: torsin A mutant lysate binding on microarrays – cell lysate, small-molecule microarray, COS7 lysate, 635/667 nm fluorescence, primary screen (AID 1150).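 Also: score pools 667 nm emission and signal to noise measuring lysate protein binding.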 Particulars: COS7 hTOR1A mutant lysate, 635 nm fluorescence, higher = more signal.
Experiment [10] concerns Sonic hedgehog protein (Shh). As to the kind of experiment: Sonic hedgehog microarray binding compounds – biochemical, small-molecule microarray, 635/667 nm fluorescence, primary screen (AID 1151).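 Also: Shh protein binding to compounds spotted on small-molecule microarray slides; score combines spot fluorescence intensity with signal-to-noise across triplicate slides.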 The settings on record: 635 nm fluorescence, higher = more signal.
Experiment [11] is described as follows: optical density shifts of acrAB sulA E. coli – strain DRC41, OD650, 48 h, E. coli filamentation inducer project, primary screen (AID 1152).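 Also: E. coli MC1000 strain DRC41 lacking acrAB efflux pump and sulA.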 The settings on record: higher = more signal, called active from +8 up or from −8 down.
Experiment [12] is described as follows: probe aLefty1 binding on compound microarray – biochemical, small-molecule microarray, 635/667 nm fluorescence, primary screen (AID 1153).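 Also: score merges spot fluorescence with signal-to-noise ratio from the scanned slide images.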 The settings on record: higher = more signal.
A short description of experiment [13]: plasmodial surface anion channel blockers, osmotic lysis – cell-based, P. falciparum Indochina, OD700, 1 h, primary screen (AID 1154). The settings on record: P. falciparum Indochina infected RBC osmotic lysis, higher = more signal, called active from +8 up or from −8 down.
Experiment [14] is described as follows: plasmodial surface anion channel blockers, osmotic lysis – cell-based, P. falciparum Indochina, OD700, 2 h, primary screen (AID 1155).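 Also: lysis reports solute entry through the parasite surface anion channel PSAC.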 Particulars: P. falciparum Indochina infected erythrocytes, higher = more signal, called active from +8 up or from −8 down.
A short description of experiment [15]: changes in parasitized red cell lysis, either direction – P. falciparum Indochina, OD700, 3 h, PSAC antagonist project, primary screen (AID 1156). Particulars: P. falciparum-infected erythrocytes, osmotic lysis, higher = more signal, called active from +8 up or from −8 down.
Experiment [16] in a line: plasmodial surface anion channel blockers, osmotic lysis – cell-based, P. falciparum Indochina, OD700, 18 h, primary screen (AID 1157). Particulars: P. falciparum Indochina infected erythrocytes, osmotic lysis OD700, 18 h; higher = more signal, called active from +8 up or from −8 down.
A short description of experiment [17]: S6 kinase pathway phospho-S6 level changes – cell-based, A549, cytoblot, luminescence, serum-stimulated, primary screen (AID 1158).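 Also: serum-stimulated A549 lung adenocarcinoma cells; signal is phosphorylated S6 detected by cytoblot immunostaining with HRP secondary.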 Particulars: 5 h, higher = more signal.
Experiment [18] has as its target NADPH oxidase 2 (Homo sapiens) (UniProt P04839). As to the kind of experiment: compounds shifting NOX2 Amplex Red fluorescence – cell-based, HEK293-NOX2, PMA-stimulated, NOX inhibitor project, primary screen (AID 1159). Also: test concentration not given here. The settings on record: 45 min, higher = more signal, called active from +8 up or from −8 down.
The target in experiment [19] is NADPH oxidase 4 (Homo sapiens) (UniProt Q9NPH5). As to the kind of experiment: compounds shifting NOX4 Amplex Red fluorescence – cell-based, HEK293-NOX4, tetracycline-induced, NOX inhibitor project, primary screen (AID 1160). Particulars: HEK293-NOX4, Amplex Red H2O2 fluorescence, 45 min; higher = more signal, called active from +8 up or from −8 down.
The target of experiment [20] is NADPH oxidase 5 (Homo sapiens) (UniProt Q96PH1). As to the kind of experiment: compounds shifting NOX5 Amplex Red fluorescence – cell-based, HEK293-NOX5, NOX inhibitor project, primary screen (AID 1161). The settings on record: HEK293-NOX5, ionomycin, 45 min, higher = more signal.

Here are results for 4 compounds from PubChem BioAssay.

Activity calls are given as the source filed them. Unless noted, no rule for the calls is given here.

Chain of Streptavidin (Streptomyces avidinii) (P22629 whole entry, looked up): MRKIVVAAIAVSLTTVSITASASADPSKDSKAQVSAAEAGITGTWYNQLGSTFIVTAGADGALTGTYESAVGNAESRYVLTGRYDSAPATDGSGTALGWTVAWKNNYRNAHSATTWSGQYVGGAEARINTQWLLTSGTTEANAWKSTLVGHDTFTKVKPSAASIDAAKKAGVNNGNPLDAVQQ
Chain of NADPH oxidase 2 (Homo sapiens) (P04839 whole entry, looked up): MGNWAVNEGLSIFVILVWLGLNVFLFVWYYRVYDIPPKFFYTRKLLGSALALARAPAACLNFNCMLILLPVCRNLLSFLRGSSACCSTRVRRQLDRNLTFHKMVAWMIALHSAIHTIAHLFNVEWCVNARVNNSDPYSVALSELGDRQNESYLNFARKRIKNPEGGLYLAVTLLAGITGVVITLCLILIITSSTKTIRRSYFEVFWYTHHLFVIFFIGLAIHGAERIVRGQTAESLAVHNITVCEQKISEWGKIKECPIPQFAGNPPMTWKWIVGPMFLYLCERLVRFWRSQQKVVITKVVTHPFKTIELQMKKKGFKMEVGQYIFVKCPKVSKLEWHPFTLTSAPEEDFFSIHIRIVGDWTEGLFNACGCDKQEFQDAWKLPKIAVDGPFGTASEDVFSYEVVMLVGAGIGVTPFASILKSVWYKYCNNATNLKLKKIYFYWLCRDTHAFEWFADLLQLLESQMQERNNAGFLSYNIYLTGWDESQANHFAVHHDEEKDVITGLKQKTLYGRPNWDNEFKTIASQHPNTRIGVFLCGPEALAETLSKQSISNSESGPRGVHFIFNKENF
Chain of Torsin-1A (Homo sapiens) (O14656 whole entry, looked up): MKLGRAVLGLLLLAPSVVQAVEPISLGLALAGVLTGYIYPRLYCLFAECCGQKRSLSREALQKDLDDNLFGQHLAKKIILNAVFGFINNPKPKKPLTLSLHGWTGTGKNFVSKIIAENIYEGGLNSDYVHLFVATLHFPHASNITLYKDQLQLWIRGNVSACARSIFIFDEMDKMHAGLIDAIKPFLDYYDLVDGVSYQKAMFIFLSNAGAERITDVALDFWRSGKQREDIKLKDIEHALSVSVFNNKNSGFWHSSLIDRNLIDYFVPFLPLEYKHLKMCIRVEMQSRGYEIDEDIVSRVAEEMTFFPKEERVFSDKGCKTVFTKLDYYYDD
Chain of NADPH oxidase 4 (Homo sapiens) (Q9NPH5 whole entry, looked up): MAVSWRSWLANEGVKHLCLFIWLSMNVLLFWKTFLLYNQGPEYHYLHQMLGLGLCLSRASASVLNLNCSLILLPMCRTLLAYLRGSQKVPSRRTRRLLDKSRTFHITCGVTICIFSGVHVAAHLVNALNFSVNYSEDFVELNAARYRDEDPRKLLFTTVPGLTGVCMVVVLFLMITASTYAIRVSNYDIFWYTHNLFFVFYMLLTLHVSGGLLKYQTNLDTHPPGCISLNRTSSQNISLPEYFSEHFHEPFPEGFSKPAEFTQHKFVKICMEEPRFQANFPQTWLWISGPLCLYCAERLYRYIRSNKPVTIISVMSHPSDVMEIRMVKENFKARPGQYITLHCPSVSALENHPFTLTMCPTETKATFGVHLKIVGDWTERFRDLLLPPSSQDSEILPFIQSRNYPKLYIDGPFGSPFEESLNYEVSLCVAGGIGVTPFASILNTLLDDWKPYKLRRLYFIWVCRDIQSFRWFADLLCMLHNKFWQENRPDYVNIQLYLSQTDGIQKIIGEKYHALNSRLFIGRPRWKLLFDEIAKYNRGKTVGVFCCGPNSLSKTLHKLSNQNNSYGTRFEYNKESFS
Chain of NADPH oxidase 5 (Homo sapiens) (Q96PH1 whole entry, looked up): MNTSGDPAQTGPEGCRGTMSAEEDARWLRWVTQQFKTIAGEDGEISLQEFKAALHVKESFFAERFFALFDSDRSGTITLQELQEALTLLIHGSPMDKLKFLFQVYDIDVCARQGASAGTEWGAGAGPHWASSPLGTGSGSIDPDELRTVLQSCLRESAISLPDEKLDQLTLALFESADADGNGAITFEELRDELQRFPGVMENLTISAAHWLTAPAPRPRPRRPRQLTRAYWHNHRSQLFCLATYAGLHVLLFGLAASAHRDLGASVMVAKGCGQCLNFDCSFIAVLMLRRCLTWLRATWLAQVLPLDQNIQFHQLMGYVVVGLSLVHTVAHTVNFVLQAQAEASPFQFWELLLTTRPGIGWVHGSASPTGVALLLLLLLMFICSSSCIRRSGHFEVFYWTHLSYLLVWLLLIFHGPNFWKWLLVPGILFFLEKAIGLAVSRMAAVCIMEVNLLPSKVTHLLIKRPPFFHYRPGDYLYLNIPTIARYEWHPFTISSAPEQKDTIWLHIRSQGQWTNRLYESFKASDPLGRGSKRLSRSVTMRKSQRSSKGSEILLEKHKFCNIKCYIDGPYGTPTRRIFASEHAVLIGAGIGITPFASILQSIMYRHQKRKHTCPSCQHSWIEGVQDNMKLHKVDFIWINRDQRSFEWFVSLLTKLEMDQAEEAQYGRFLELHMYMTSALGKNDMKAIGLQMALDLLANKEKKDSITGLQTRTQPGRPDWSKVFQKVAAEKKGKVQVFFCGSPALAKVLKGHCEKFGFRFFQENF

In the case of `C[N+](C)(C)CCCCCCNC(=O)[C@H]1C[C@H]2C(=O)NCC(=O)N2[C@H]1c1cccc(OCCO)c1`, the composite z-score was -0.196 in experiment [1]; -0.518 in [6]; -0.14 in experiment [7]; 1.1 in the experiment with Torsin-1A (Homo sapiens) [8]; 0.781 with Torsin-1A (Homo sapiens) [9]; 2.17 in experiment [10]. The composite z-score in experiment [12] is -0.259. The z-score was -0.103 (inactive) in experiment [2]; 0.052 (inactive) in experiment [3]; -0.675 (inactive) in [4]; -0.487 (inactive) in [5]; -0.191 (inactive) in experiment [11]; 2.76 (inactive) in experiment [13]. For the same compound, the z-score is 0.462 (inactive) in experiment [14]; -1.36 (inactive) in experiment [15]; 0.179 (inactive) in [16]; 0.142 in [17]; 0.752 (inactive) in [18]; 1.12 (inactive) in [19]. The z-score in [20] is 1.24.

As for `COCCOC(=O)N1C(=O)[C@@]2(c3cc(C#CC4=CCCCC4)ccc31)[C@H](C(=O)N1CCc3cc(OC)c(OC)cc3C1)[C@H]1C(=O)O[C@H](c3ccccc3)[C@H](c3ccccc3)N1[C@@H]2c1ccc(O)cc1`, the composite z-score in experiment [1] was 0.718; in experiment [6], 1.85; in [7], 0.467; in the experiment with Torsin-1A (Homo sapiens) [8] it was 0.544; with Torsin-1A (Homo sapiens) [9], 1.23; in [10], 1.67. Further, the composite z-score in experiment [12] was found to be 0.679. Besides, the z-score in experiment [2] is -0.447 (inactive); in experiment [3], 0.108 (inactive); in [4], -0.321 (inactive); in [5], -0.539 (inactive); in experiment [11], 0.448 (inactive); in [13], 0.996 (inactive). For the same compound, the z-score was 0.755 (inactive) in [14]; 0.067 (inactive) in experiment [15]; 0.827 (inactive) in experiment [16]; 0.228 in experiment [17]; 1.58 (inactive) in experiment [18]; -0.0332 (inactive) in experiment [19]. Further, in [20], the z-score was found to be 1.18.

For the compound `COC(=O)[C@@]1(Cc2ccc(F)cc2)[C@H]2c3cc(C(=O)N(C)C)n(CCN4CCOCC4)c3C[C@H]2CN1C(=O)c1ccccc1`, the composite z-score in experiment [1] is 0.483; in [6], 1.36; in [7], 0.17; in the experiment with Torsin-1A (Homo sapiens) [8] it was 2.73; with Torsin-1A (Homo sapiens) [9], 2.17; in experiment [10] it was -0.976. This compound showed a composite z-score in [12] of 0.865. The z-score was -1.02 (inactive) in experiment [2]; 0.263 (inactive) in [3]; -0.372 (inactive) in experiment [4]; 0.823 (inactive) in experiment [5]; -1.43 (inactive) in experiment [11]; -0.64 (inactive) in experiment [13]. Besides, the z-score was -0.738 (inactive) in experiment [14]; 0.922 (inactive) in [15]; -1.9 (inactive) in experiment [16]; 0.537 in experiment [17]; 0.482 (inactive) in experiment [18]; 0.523 (inactive) in experiment [19]. For the same compound, the z-score in [20] was -0.757.

Regarding `C#CCN(C/C=C/c1ccccc1)[C@H](CO[Si](C)(C)C(C)(C)C)c1ccccc1`, the composite z-score was -0.276 in experiment [1]; -0.531 in experiment [6]; -0.0719 in experiment [7]; -0.805 in the experiment with Torsin-1A (Homo sapiens) [8]; -0.239 with Torsin-1A (Homo sapiens) [9]; 0.0896 in experiment [10]. In addition, the composite z-score in [12] was -0.346. Besides, the z-score in [2] was -0.832 (inactive); in experiment [3], 0.221 (inactive); in experiment [4] it was -0.0487 (inactive); in [5], -0.626 (inactive); in experiment [11], -0.78 (inactive); in experiment [13], 0.829 (inactive). The z-score was 0.984 (inactive) in experiment [14]; 1.05 (inactive) in experiment [15]; -0.161 (inactive) in experiment [16]; -0.0623 in [17]; 1.64 (inactive) in experiment [18]; 0.447 (inactive) in experiment [19]. Also, the z-score in experiment [20] is -0.419.
